Potency, outcome and max activation data for nine compounds are collected here from PubChem BioAssay (Tox21).

Test [1] in a line: qHTS assay to identify small molecule agonists of the estrogen receptor alpha (ER-alpha) signaling pathway in the presence of an antagonist - cell viability counter screen (AID 1259386).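 Further: series mostly up to about 92 µM; cells exposed to compounds for 22 h at 37 °C before the viability read; on the % scale 0 is the no-effect control and ±100 the full control effect; nearly all actives have a fitted effect of over 30% in size.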 In outline:
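ICI-182,780 at 10.0nM final accompanies the compound titration (15 concentrations, 22hr, 37C) on VM7Luc4E2 cells. The CellTiter-Fluor fluorescence readout runs in the same wells as the luciferase assay.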

Test [2] has as its target Progesterone receptor (Homo sapiens) (UniProt P06401). Description: qHTS assay to identify small molecule agonists of the progesterone receptor (PR) signaling pathway (AID 1346784; calls by dose curve; further: nearly all actives have a fitted effect of over 30% in size; further: potency means the concentration at half of the fitted maximal effect). In outline:
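Beta-lactamase reporter read-out: after 16 hr compound treatment at 37C and a further 2 hr at room temperature with LiveBLAzer B/G FRET substrate, fluorescence was measured in PR-UAS-bla HEK 293T cells grown in 2% charcoal-stripped serum.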
For orientation: qHTS replaces the single test concentration by a dilution series.

Test [3] is described as follows: qHTS assay to identify small molecule antagonists of the TGF-beta/Smad signaling pathway - cell viability counter screen (AID 1346824). Further: on the % scale 0 is the no-effect control and ±100 the full control effect; nearly all actives have a fitted effect of over 50% in size. In outline: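 SBE-bla HEK 293T cells, incubated overnight, then compound plus 0.25 ng/mL TGF-beta1 (stock added) for 5 hr at 37 C. Viability was read in the same wells by CellTiter-Glo luminescence after 30 min at room temperature.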

The nature of test [4]: qHTS assay to identify small molecule agonists of the TGF-beta/Smad signaling pathway - cell viability counter screen (AID 1346829). Further: top concentration of the series differs between compounds; on the % scale 0 is the no-effect control and ±100 the full control effect; nearly all actives have a fitted effect of over 45% in size. In outline:
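Here the cytotoxicity of library compounds is measured in SBE-bla HEK 293T cells treated for 5 hr, using CellTiter-Glo added to wells already read for the beta-lactamase reporter.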

Test [5] in a line: qHTS assay to identify small molecule agonists of the TGF-beta/Smad signaling pathway (AID 1346859; active means well fitted activation curve with a large enough effect in the signal ratio in the repeat runs, not every such curve was filed as active; the % refers to the signal ratio; further: series mostly up to about 77 µM; on the % scale 0 is the no-effect control and ±100 the full control effect). In outline: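 SBE-bla HEK 293T, 4,000 cells/well, plated o/n; cpd in DMSO, 5 hr, 37 C/5% CO2; B/G FRET substrate 2 hr RT; ex 405, em 460/530 nm.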
Test [6] concerns the target Thyrotropin-releasing hormone receptor (Homo sapiens) (UniProt P34981). The test is described as follows: qHTS assay to identify small molecule antagonists of the thyrotropin-releasing hormone receptor (TRHR) signaling pathway (AID 1346877; active means well fitted inhibition curve with a large enough effect in the repeat runs, not every such curve was filed as active; further: series mostly up to about 51 µM; on the % scale 0 is the no-effect control and ±100 the full control effect). In outline: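 Screening used HEK293 cells engineered with TRHR, with a brief 5 min room-temperature compound exposure preceding addition of TRH to 1 nM. The read-out was kinetic calcium-dye fluorescence, concentration-response from 15 doses in triplicate.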

For test [7] the target is unchanged. The test is described as follows: qHTS assay to identify small molecule agonists of the thyrotropin-releasing hormone receptor (TRHR) signaling pathway (AID 1346891; calls by dose curve; further: series mostly up to about 58 µM; on the % scale 0 is the no-effect control and ±100 the full control effect). In outline: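 Intracellular calcium rise, read as fluorescence every second for 3 min, served as the agonist signal in dye-loaded HEK293 cells expressing TRHR; each compound ran at 15 concentrations in triplicate.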

A short description of test [8]: Human pregnane X receptor (PXR) small molecule agonists, qHTS cell viability counter screen (AID 1346977). Further: on the % scale 0 is the no-effect control and ±100 the full control effect; nearly all actives have a fitted effect of over 50% in size. In outline:
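PXR-Luc HepG2, 2,000 cells/well, 5% charcoal-stripped FBS; 5hr settle; cpd 24hr, 37C/5% CO2; CellTiter-Fluor at 23hr, read 1hr later (fluorescence).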

A short description of test [9]: Caspase-3/7 induction in HepG2 cells by small molecules, qHTS assay (AID 1346978). Further: on the % scale 0 is the no-effect control and ±100 the full control effect; nearly all actives have a fitted effect of over 15% in size. In outline:
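Wild-type HepG2 cells, 2,000/well, settled 5 hr at 37 C and 5% CO2, then compound-treated for 17 hr; caspase-3/7 activity read by luminescent Caspase-Glo 3/7 after 30 min at room temperature.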

Test [10] in a line: Caspase-3/7 induction in CHO-K1 cells by small molecules, qHTS cell viability counter screen (AID 1346979). Further: nearly all actives have a fitted effect of over 35% in size. Further: potency means the concentration at half of the fitted maximal effect. In outline:
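Cells (CHO-K1, wild type) are plated at 1,500 per well and incubated 5hr. Test compounds in DMSO are then pinned in, followed by 16hr at 37C and 5% CO2. Viability is read by CellTiter-Fluor fluorescence after 1hr.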

A short description of test [11]: Caspase-3/7 induction in CHO-K1 cells by small molecules, qHTS assay (AID 1346980). Further: on the % scale 0 is the no-effect control and ±100 the full control effect; nearly all actives have a fitted effect of over 15% in size. In outline: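 Wild-type CHO-K1 cells exposed to compounds for 17hr at 37 C, 5% CO2. Caspase-3/7 activity then measured by Caspase-Glo 3/7 luminescence after 30min at room temperature.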
Test [12] is described as follows: Caspase-3/7 induction in HepG2 cells by small molecules, qHTS cell viability counter screen (AID 1346981). Further: series mostly up to about 92 µM; on the % scale 0 is the no-effect control and ±100 the full control effect; nearly all actives have a fitted effect of over 30% in size. In outline: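 Multiplexed with the caspase-3/7 assay: HepG2 cells, 16 hr compound treatment, CellTiter-Fluor viability detection by fluorescence.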
Test [13] concerns the target Acetylcholinesterase (Homo sapiens) (UniProt P22303). Description: Acetylcholinesterase (AChE) small molecule antagonists: colormetric cell-based qHTS assay (AID 1347395; calls by dose curve; further: on the % scale 0 is the no-effect control and ±100 the full control effect; nearly all actives have a fitted effect of over 30% in size). In outline: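 Colorimetric read-out: DTNB detects thiocholine released when cellular AChE in SH-SY5Y cells hydrolyses acetylthiocholine. Cells attached overnight, received compound for 30 min at 37 C, then substrate mix for 90 min at 37 C.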

Test [14] deals with Progesterone receptor (Homo sapiens) (UniProt P06401). The test is described as follows: qHTS assay to identify small molecule antagonists of the progesterone receptor (PR) signaling pathway (AID 1346795; active means well fitted inhibition curve with a large enough effect in the signal ratio in the repeat runs, not every such curve was filed as active; the % refers to the signal ratio; further: on the % scale 0 is the no-effect control and ±100 the full control effect). In outline: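 Read-out is fluorescence from the LiveBLAzer B/G FRET substrate, cleaved by a UAS-controlled beta-lactamase in PR-UAS-bla HEK293T cells after 16 hr exposure to compound plus 1 nM promegestone (final), followed by 2 hr at room temperature.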

A short description of test [15]: qHTS assay to identify small molecule antagonists of the progesterone receptor (PR) signaling pathway - cell viability counter screen (AID 1346798).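 Further: HEK293T PR-UAS-bla cells stimulated with the agonist R5020; series mostly up to about 92 µM; on the % scale 0 is the no-effect control and ±100 the full control effect; nearly all actives have a fitted effect of over 50% in size.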 In outline:
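HEK293T PR-UAS-bla, 2% charcoal-stripped FBS; 4 hr pre-plate; cpd + R5020, 16 h 37C; LiveBLAzer read first; then CellTiter-Glo 30 min RT, luminescence.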

Test [16] in a line: qHTS assay to identify small molecule agonists of the progesterone receptor (PR) signaling pathway - cell viability counter screen (AID 1346799; calls by dose curve; further: on the % scale 0 is the no-effect control and ±100 the full control effect; nearly all actives have a fitted effect of over 45% in size). In outline: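 Luminescence from CellTiter-Glo, added after the beta-lactamase FRET read in the same wells, gave cytotoxicity in PR-UAS-bla HEK293T cells treated with compounds for 16 hr at 37C.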
The target in test [17] is Nuclear receptor subfamily 1 group I member 2 (Homo sapiens) (UniProt O75469). Description: Human pregnane X receptor (PXR) small molecule agonists, qHTS assay (AID 1346982). Further: nearly all actives have a fitted effect of over 35% in size. Further: potency means the concentration at half of the fitted maximal effect. In outline:
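We seeded PXR-Luc HepG2 cells in assay medium containing 5% charcoal-stripped FBS, added compounds 5 hr later, incubated 24 hr, and read luminescence with ONE-Glo reagent.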

For test [18], the target named is Nuclear receptor subfamily 1 group I member 2 (Rattus norvegicus) (UniProt Q9R1A7). Description: Rat pregnane X receptor (rPXR) activation by small molecules, qHTS assay (AID 1346983). Further: on the % scale 0 is the no-effect control and ±100 the full control effect; nearly all actives have a fitted effect of over 20% in size. Conditions: rPXR luciferase reporter cells, One-Glo luminescence, 24 h; active compounds read high. In outline:
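Cell-based rPXR activation assay: rPXR cells, 2,000 per well, rested 5hr at 37 C, then exposed to compounds in DMSO for 24 hr at 37 C. Luciferase activity read by One-Glo luminescence after 30 min at room temperature.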

Test [19] addresses Nuclear receptor subfamily 1 group I member 2 (Homo sapiens) (UniProt O75469). The test is described as follows: CYP3A4 induction through human pregnane X receptor (PXR) by small molecules, qHTS assay (AID 1346984). Further: on the % scale 0 is the no-effect control and ±100 the full control effect; nearly all actives have a fitted effect of over 40% in size. In outline: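 qHTS, concentration-response format: HepG2 DPX-2 line, PXR/CYP3A4-luc. Exposure 24 h, 37C. Substrate Luciferin-IPA 3uM final, 3 h. Detection One-Glo, 30 min RT.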

Test [20] shares this target. Description: Human pregnane X receptor (PXR) activation by small molecules, qHTS assay (AID 1346985). Further: potency means the concentration at half of the fitted maximal effect; nearly all actives have a fitted effect of over 40% in size. In outline: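 DPX-2 cells (HepG2 co-transfected with a PXR response element and a CYP3A4-promoter luciferase construct) were seeded at 2,000 per well, rested 5 hr at 37C, then exposed to DMSO-dissolved compounds for 24 hr. Activation was read as luciferase luminescence.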

SMILES strings stand for the structures. Several values for one entry are separate records, joined by “and”; a condition that tells them apart may be missing. Equal entries are not always repeated. A number with no mark means an inactive call. Results filed as inconclusive are left out. Activity calls are given as the source filed them. Unless noted, the call rests on the fitted dose curve; in most records, active means well fitted curve in the direction sought with a large enough effect in the repeat runs; inconclusive means weak or mixed curves; inactive means no such curve, though single readings can be large; an effect the other way counts as inactive or inconclusive.

Sequence of Thyrotropin-releasing hormone receptor (Homo sapiens) (P34981 whole entry, looked up): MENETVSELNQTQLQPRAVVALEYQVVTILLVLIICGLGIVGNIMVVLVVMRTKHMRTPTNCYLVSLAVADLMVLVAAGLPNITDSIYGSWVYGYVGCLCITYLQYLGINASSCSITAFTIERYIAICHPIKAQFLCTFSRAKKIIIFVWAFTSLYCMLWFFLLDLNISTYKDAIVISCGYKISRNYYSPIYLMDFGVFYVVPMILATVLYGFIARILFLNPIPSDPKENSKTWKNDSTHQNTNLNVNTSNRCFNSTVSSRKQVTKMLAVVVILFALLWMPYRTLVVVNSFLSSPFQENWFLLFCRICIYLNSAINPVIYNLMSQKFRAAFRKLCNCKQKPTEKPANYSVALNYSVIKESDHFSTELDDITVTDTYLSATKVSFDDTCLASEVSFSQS
Sequence of Acetylcholinesterase (Homo sapiens) (P22303 whole entry, looked up): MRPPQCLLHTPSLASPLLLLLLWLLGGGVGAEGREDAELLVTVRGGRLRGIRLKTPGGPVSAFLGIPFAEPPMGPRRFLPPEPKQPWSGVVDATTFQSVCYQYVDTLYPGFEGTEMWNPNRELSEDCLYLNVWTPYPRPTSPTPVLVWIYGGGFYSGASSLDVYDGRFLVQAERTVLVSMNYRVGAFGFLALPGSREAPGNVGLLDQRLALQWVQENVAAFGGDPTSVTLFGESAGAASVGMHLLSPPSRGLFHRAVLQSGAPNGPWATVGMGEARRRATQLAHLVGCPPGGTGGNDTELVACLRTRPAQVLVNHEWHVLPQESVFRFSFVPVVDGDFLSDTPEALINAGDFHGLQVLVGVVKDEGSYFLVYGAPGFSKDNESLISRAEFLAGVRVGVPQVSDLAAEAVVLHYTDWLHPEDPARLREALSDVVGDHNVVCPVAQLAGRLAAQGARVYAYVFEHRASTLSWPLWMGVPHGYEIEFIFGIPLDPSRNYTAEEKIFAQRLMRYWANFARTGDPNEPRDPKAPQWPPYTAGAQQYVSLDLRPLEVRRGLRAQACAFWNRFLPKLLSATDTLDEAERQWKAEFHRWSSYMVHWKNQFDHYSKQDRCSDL
Sequence of Nuclear receptor subfamily 1 group I member 2 (Homo sapiens) (O75469 whole entry, looked up): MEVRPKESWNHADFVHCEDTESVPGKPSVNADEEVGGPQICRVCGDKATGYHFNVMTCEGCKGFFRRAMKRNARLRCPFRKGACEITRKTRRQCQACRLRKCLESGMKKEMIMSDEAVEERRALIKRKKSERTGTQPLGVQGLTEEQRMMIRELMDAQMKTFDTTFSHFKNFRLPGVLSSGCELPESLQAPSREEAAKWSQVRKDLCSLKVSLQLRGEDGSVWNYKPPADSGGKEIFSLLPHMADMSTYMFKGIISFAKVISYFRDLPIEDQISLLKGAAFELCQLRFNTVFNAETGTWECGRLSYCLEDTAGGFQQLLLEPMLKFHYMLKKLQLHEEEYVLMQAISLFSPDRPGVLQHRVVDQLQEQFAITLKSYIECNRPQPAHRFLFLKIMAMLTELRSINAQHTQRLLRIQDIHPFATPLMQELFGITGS
Sequence of Progesterone receptor (Homo sapiens) (P06401 whole entry, looked up): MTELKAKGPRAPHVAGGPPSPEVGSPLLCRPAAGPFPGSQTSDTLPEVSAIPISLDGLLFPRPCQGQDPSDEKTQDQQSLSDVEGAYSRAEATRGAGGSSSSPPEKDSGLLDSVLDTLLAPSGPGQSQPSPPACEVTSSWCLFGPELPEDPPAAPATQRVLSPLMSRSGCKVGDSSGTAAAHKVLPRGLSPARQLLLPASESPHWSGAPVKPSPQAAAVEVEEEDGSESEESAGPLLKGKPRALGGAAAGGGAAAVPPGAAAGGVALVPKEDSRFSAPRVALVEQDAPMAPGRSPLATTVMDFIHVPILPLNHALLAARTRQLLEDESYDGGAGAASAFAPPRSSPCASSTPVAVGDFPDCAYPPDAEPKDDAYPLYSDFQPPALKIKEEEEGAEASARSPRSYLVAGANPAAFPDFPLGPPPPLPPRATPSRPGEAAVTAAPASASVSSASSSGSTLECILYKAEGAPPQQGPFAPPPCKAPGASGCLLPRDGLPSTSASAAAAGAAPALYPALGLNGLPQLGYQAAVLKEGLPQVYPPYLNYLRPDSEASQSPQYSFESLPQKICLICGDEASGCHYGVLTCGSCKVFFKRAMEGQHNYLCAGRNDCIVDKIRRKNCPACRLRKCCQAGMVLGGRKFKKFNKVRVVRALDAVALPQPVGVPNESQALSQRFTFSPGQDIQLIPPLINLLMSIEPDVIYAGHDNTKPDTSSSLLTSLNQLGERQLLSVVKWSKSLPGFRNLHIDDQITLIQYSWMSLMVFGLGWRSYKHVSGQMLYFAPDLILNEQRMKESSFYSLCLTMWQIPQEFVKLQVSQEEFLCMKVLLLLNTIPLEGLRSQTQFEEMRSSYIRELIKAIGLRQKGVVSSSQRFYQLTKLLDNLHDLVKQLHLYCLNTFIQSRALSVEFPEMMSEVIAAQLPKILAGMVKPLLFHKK
Sequence of Nuclear receptor subfamily 1 group I member 2 (Rattus norvegicus) (Q9R1A7 whole entry, looked up): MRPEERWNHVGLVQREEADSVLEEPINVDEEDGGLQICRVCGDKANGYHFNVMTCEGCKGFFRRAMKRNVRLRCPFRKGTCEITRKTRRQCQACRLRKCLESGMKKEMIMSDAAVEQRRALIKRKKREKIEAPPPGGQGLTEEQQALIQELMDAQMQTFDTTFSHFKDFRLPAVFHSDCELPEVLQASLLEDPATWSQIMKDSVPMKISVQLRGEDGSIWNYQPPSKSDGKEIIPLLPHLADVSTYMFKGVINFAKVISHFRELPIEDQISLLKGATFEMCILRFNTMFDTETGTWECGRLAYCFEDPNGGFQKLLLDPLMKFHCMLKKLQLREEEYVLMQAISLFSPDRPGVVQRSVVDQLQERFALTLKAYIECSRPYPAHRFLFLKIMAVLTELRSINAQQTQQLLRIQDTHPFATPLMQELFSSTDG

With `C[C@]12C=CC3=C4CCC(=O)C=C4CC[C@H]3[C@@H]1CC[C@@H]2O`, the Potency entry in test [1], in [3], in [4], in test [6], in [8] and in test [9] was “inactive” in each case. Further, the Potency entry in test [11], in test [12] and in test [13] was “inactive” in each case. The Potency is 0.0271 µM (active) in test [2]; 60.7 µM (active) and 46.1 µM (active) in test [10]. The call in test [5] and in test [7] was inactive.
As to `O=C(N[C@H]1CN2CCC1CC2)c1ccc2c(c1)OCCO2`, the Potency entry in test [14], in test [15], in test [16], in test [3], in [4] and in test [6] was “inactive” throughout. Moreover, the Potency entry in [8], in [9], in test [10], in [11], in [12] and in test [17] was “inactive” each time. Further, the result in [5] and in [7] was inactive.
On to `CC(O)CN1CCN(CC(=O)[O-])CCN(CC(=O)[O-])CCN(CC(=O)[O-])CC1.[Gd+3]` (stereo not drawn), for which the Potency result in test [1], in [15], in test [16], in [3], in test [4] and in test [6] was “inactive” in each case. Besides, the Potency entry in test [8], in test [9], in test [10], in [11], in test [12] and in test [17] was “inactive” in each case. The Potency result in test [13] is “inactive”. In addition, the result in [5] and in test [7] was inactive.
Take `CCCCC1C(=O)NC(=O)N(C2CCCCC2)C1=O` (stereo not drawn): the Potency result in test [1], in test [15], in [16], in [3], in test [4] and in test [8] was “inactive” in each case. Besides, the Potency result in test [9], in test [10], in test [11], in [12], in test [17] and in test [13] was “inactive” throughout. Further, the result in test [5] was inactive.
Take `N#CC(C#N)=C(C#N)C#N`: the Potency result in [2], in test [14], in [15], in test [16], in test [3] and in test [4] was “inactive” in each case. Further, the Potency result in test [6], in test [9], in test [11], in [17] and in test [13] was “inactive” throughout. The outcome in test [5] and in [7] was inactive.
On to `NC(=S)c1c(Cl)cccc1Cl`, for which the Potency result in [1], in test [15], in test [16], in [3], in [4] and in test [8] was “inactive” in each case. In addition, the Potency result in [9], in [10], in [11], in test [12], in test [17] and in [13] was “inactive” in each case. Besides, the compound was classed as inactive in [5].
For `C#C[C@]1(O)CC[C@H]2[C@@H]3CCC4=CC(=O)CCC4=C3C=C[C@@]21CC`, the Potency result in test [1], in test [3], in test [4], in test [6], in test [8] and in test [9] was “inactive” each time. Besides, the Potency result in test [11], in test [12] and in test [13] was “inactive” in each case. Further, the result in test [7] was inactive. In [10], the Potency was 26.6 µM (active). Moreover, the max activation in [18] is -15.2%.
As for `COc1ccc(C(=O)c2c(C)n(CCN3CCOCC3)c3ccccc23)cc1`, the Potency entry in test [1], in test [2], in test [3], in test [4], in [6] and in test [8] was “inactive” throughout. In addition, the Potency entry in test [9], in [11] and in [13] was “inactive” throughout. The compound was called inactive in test [5], in [7] and in [19]. The Potency in [17] was 9.44 µM (active); in test [20] it was 14.1 µM (active). In addition, in test [18], the max activation is 9.34%.
With `Cc1nnc(-c2ccccc2)c(=O)n1N`, the Potency result in test [1], in test [2], in test [16], in test [3], in test [4] and in test [6] was “inactive” each time. For the same compound, the Potency entry in test [8], in test [9], in test [10], in test [11], in test [12] and in [17] was “inactive” throughout. Further, the Potency entry in test [13] was “inactive”. In addition, the compound was called inactive in test [5] and in [7].
